# Bioassay records: PubChem, several laboratories
# KLF5 inh: KLF5 expression inhibitors, primary screen, DLD-1 cells, luminescence; 0.23% of 290,000 active; inhibition, % at 5 µM; DLD-1 KLF5 promoter-luciferase reporter;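 active = inhibition above a per-plate limit of that plate's mean compound inhibition plus 3 SD, cut at about 60% in these data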;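 also: higher means less KLF5 promoter-driven luciferase light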
# aSyn 5UTR inh: MLPCN primary screen, SNCA 5' untranslated region; inhibition, % (tested at 7.5 µM); alpha-synuclein 5'UTR reporter, inhibitor activity; AID 1813, 2009; 0.82% of 300,000 active; in the data active = inhibition above about 60%; inconclusive = no clear call, values can overlap the other calls;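 also: H4 neuroglioblastoma cells stably carrying SNCA 5'UTR luciferase fusion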
# APP 5UTR inh: inhibitors of APP translation via 5'UTR reporter, primary screen, APP 5'UTR luciferase, SH-SY5Y cells. inhibition, % at 2 µM. 0.82% of 190,000 active. SH-SY5Y APP 5'UTR-luciferase reporter, luminescence;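 active = inhibition above a set limit, derived from the sample mean plus 3 SD, cut at about 45% in these data; inconclusive = one replicate passes the limit while the other fails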
# IEC-6 tox: cytotoxicity in IEC-6 intestinal epithelial cells, primary screen, cytotoxicity control for KLF5 inhibitor project, cell-based, luminescence. IEC-6 cytotoxicity, luminescence viability. AID 1825, 2009. inhibition, % at 5 µM. 0.78% of 290,000 active
# Ba/F3 V617F tox: reduced viability of JAK2V617F-dependent Ba/F3 cells, primary screen, JAK2V617F inhibitor project, cell-based, Ba/F3 EpoR-JAK2V617F, luminescence. ATP luminescence. 1.1% of 220,000 active. AID 1446, 2008. inhibition, % at 5.6 µM;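 active = inhibition above the campaign mean plus 3 SD over all tested compounds, cut at about 24% in these data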;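 also: cytokine-independent growth of Ba/F3 cells driven by EpoR plus mutant JAK2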
# BaF3 parental: parental Ba/F3 cell viability inhibition, counter-screen for JAK2V617F inhibitor project, murine pro-B, CellTiter-Glo luminescence; inhibition, % at 5.6 µM; AID 1486, 2009; 1.1% of 220,000 active; CellTiter-Glo ATP luminescence;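 active = inhibition above a per-campaign cutoff, the mean inhibition of all tested compounds plus 3 SD, cut at about 27% in these data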
# IEC-6 cytotox cf: cytotoxic compounds in IEC-6 epithelial cells, confirmation, cytotoxicity control, cell-based, luminescence | shares compounds with IEC-6 tox | inhibition, % at 5 µM | IEC-6 rat intestinal epithelial viability | 63% of 1,900 active
# Hits are given with their value; i = inactive; ? = inconclusive; nt = no result given. Only some compounds are listed: those with a hit (about 2.2% of all), similar ones and a draw of the others. Rule as the data show it, unless noted: active = inhibition above about 22%; inactive = the rest.
SMILES,KLF5 inh,aSyn 5UTR inh,APP 5UTR inh,IEC-6 tox,Ba/F3 V617F tox,BaF3 parental,IEC-6 cytotox cf
CCC1CCCCN1CCCNC(=O)C1CCN(Cc2nc(-c3ccc(Cl)cc3)oc2C)CC1 (configuration not stated),i,i,nt,47.4,nt,nt,69.6
O=C(NCc1n[nH]c(=S)n1-c1cccc(Cl)c1)c1ccc(S(=O)(=O)N2CCCCC2)cc1,i,i,nt,i,nt,nt,nt
CCN1/C(=C/c2ccc3cccc(C)c3[n+]2CC)Sc2ccccc21,i,i,i,32.5,97.8,89.2,36.3
CCN(CC1CCCO1)C(=O)c1cc(COc2ccccc2SC)on1 (configuration not stated),i,i,nt,i,nt,nt,nt
COc1ccc(Cl)cc1NC(=O)CN(C)CC(=O)Nc1cc(OC)c(OC)c(OC)c1,i,i,nt,40.1,nt,nt,32.8
COc1cc(CNCCCN2CCOCC2)cc(Br)c1OCc1ccc(Cl)cc1,i,i,i,53.1,30.5,72.7,45.6
CCc1cc2c(=O)[nH]c(-c3ccccn3)nc2s1,i,?,i,27.0,i,i,48.6
COc1ccc(N2C(N)=NC(N)=NC2(C)C)cc1,i,81.4,i,53.0,98.0,98.8,i
N#Cc1nccnc1S(=O)(=O)c1cccs1,i,i,nt,40.0,92.4,34.8,82.1
CCn1c(=O)cc(C(F)(F)F)[nH]c1=S,i,i,i,i,i,i,nt
COc1ccc(Cn2cnc3c(N)c(C)c(C)cc32)cc1,i,i,i,i,i,i,nt
CN(CC(=O)Nc1ccccc1Cl)C(=O)CSc1ncc(C(F)(F)F)cc1Cl,i,i,i,i,i,i,nt
Cc1cc(C)c(NC(=O)CSc2ccc(-c3cccnc3)nn2)c(C)c1,i,i,i,i,i,i,nt
COc1ccc(CSc2nnc3[nH]c(=O)cc(N)n23)cc1,i,i,i,i,i,i,nt
CCCCCCCC[n+]1cccc(C(=O)N(CC)CC)c1,i,i,i,i,i,i,nt
COc1ccccc1C(CNc1ccc(S(=O)(=O)N2CCCC2)cc1[N+](=O)[O-])N(C)C (configuration not stated),i,i,nt,22.0,nt,nt,i
Cc1ccccc1NC(=O)C(C)OC(=O)CNS(=O)(=O)c1ccc(C#N)cc1 (configuration not stated),nt,i,nt,nt,nt,nt,nt
O=C(CCNC(=O)c1ccc([N+](=O)[O-])cc1)Nc1ccccc1N1CCCCC1,nt,i,nt,nt,nt,nt,nt
Cn1nc([N+](=O)[O-])nc1Sc1nnc(-c2ccccc2)o1,i,91.9,94.6,68.0,92.1,75.9,67.9
Cc1cc(C)c(NC(=O)COC(=O)c2ccc([N+](=O)[O-])s2)c(C)c1,i,i,i,i,i,i,nt
C=CCn1c(C)cc(C2=NNC(=Nc3ccc(C)cc3)SC2)c1C,i,i,i,i,i,i,nt
Cc1cccc2c(C(=O)O)c3cccc(C)c3nc12,nt,i,nt,nt,nt,nt,nt
COc1ccc(OC)c(N(CC(=O)NC2CCCCCC2)S(=O)(=O)c2ccc(C)cc2)c1,i,i,nt,i,nt,nt,nt
NC(=O)N=Nc1c2[nH]c3ccccc3nc-2c2ccccc12,i,i,nt,25.9,i,i,i
Cc1cc(C(=O)NNc2ccc(F)cc2F)no1,i,i,nt,32.0,i,i,i
SMILES,KLF5 inh,aSyn 5UTR inh,APP 5UTR inh,IEC-6 tox,Ba/F3 V617F tox,BaF3 parental,IEC-6 cytotox cf
CCCCCN(C(=O)CCC(=O)OCc1ccc(Cl)cc1Cl)c1c(N)n(CCCC)c(=O)[nH]c1=O,nt,i,nt,nt,nt,nt,nt
COc1ccccc1N1CCN(c2ccc(-c3ccccc3)nn2)CC1,i,79.0,89.6,61.5,71.8,74.4,58.9
CCCCOc1ccc(Br)cc1/C(C)=N/NC1=NCCN1,i,121.5,96.0,83.3,80.4,75.3,65.5
COc1cccc(CNCc2ccc(OC)cc2OC)c1,i,i,nt,i,nt,nt,nt
CCOc1ccccc1NC(=O)c1nc(S(=O)(=O)Cc2cccc(C)c2)ncc1Cl,i,88.0,nt,72.8,nt,nt,29.8
Cc1ccc2c(c1)C(=O)C(=O)N2CC1COc2ccccc2O1 (configuration not stated),i,i,nt,83,nt,nt,i
COc1cc(OC)cc(C(=O)NCC(=O)Nc2ccc(-c3ccccc3)cc2)c1,i,i,nt,30,nt,nt,i
CCN1/C(=C\c2ccc3cc(C)ccc3[n+]2CC)Sc2cc(C)c(C)cc21,i,i,i,36.8,100.4,71.1,28.2
CCOc1c(Cl)cc(C(=O)Nc2ccccc2C(=O)O)cc1Cl,i,i,i,36.8,25.2,26.7,i
O=S(=O)(Nc1ccc(F)cc1Cl)c1ccc(-c2cnc(C3CC3)o2)cc1,i,67.6,nt,81.8,nt,nt,52.0
COc1ccc(NS(=O)(=O)c2cccc(NC(=O)c3ccc(Cl)nc3)c2)cc1,i,i,i,33.3,62.8,78.2,i
O=S(=O)(c1ccc2ccccc2c1)N1CCc2ccccc21,i,i,nt,i,nt,nt,nt
CCC(=O)N1CCN(c2ccc(Cl)cc2NC(=O)c2ccc([N+](=O)[O-])o2)CC1,i,i,nt,34,nt,nt,i
COC(=O)c1sc(NC(=O)c2ccc([N+](=O)[O-])o2)c(C#N)c1C,i,i,nt,22.1,i,i,26.4
C/C(=N\N=C1\NC(=O)C(CC(=O)Nc2ccc(C)c(Cl)c2)S1)C(C)(C)C (configuration not stated),i,i,i,i,i,i,nt
Cc1ccc(O)c(C(=O)c2cnc3c(c2)CN(C)C(=O)N3)c1,i,i,i,i,i,i,nt
Cn1cnnc1SCC(=O)NCc1ccccc1,i,i,i,i,i,i,nt
CCNC(=S)NNC(=O)c1ccccn1,i,i,i,i,i,i,nt
COc1cccc(N2C(N)=NC(N)=NC2(C)C)c1,i,95.9,i,54.1,94.5,92.9,41.8
N#C/C(=C\c1cn(Cc2ccc(F)cc2)c2ccccc12)C(=O)NCc1ccco1,i,i,i,i,i,i,nt
CCn1c(/C=C/Nc2ccccc2)[n+](CC)c2ccc(Cl)cc21,i,i,i,i,i,i,nt
COc1ccc(/C=C/C(=O)c2cc(F)ccc2OC(=O)c2ccccc2)cc1OC,i,67.1,89.5,46.2,i,i,37.0
O=C(O)c1nc(-c2ccccc2)n(-c2cccc(C(F)(F)F)c2)n1,i,i,i,i,i,i,nt
CCCC(=O)NC(c1ccccc1)c1ccc2cccnc2c1O (configuration not stated),88.6,65.4,nt,42.4,nt,nt,66.0
O=C(CCCCCN1C(=O)c2ccccc2C1=O)Nc1ccc(C(=O)O)cc1,i,i,nt,i,nt,nt,nt
O=c1[nH]c(/C=C2\C=Nc3ccccc32)c(O)n1Cc1ccccc1F,i,i,63.4,40.6,98.6,66.7,37.0
Cc1ccc2nc(NCc3ccccc3)[nH]c2c1,i,i,i,82.3,85.4,75.9,51.0
CN1CCC(NCCC(c2ccc(F)cc2)c2ccc(Cl)cc2)CC1 (configuration not stated),i,i,nt,49,nt,nt,100
